Several values for one entry are separate records, joined by “and”; a condition that tells them apart may be missing. Identical values can stand only once. Results filed as inconclusive are left out. Some compounds were tested as several samples or in several runs, with calls that do not always agree. Activity calls are given as the source filed them. Calls come from the whole dose curve; as a rule, active = well fitted cell-killing curve with a large enough effect; inconclusive = small, poorly fitted or top-dose-only effect, or effect the other way; inactive = flat fitted curve, though single readings scatter.
experiment: qHTS assay for cell viability of HEK293 cells (AID 743288); conditions: ATP luminescence (CellTiter-Glo), 18 h; max response: hits give low values; note: nearly all actives have a fitted effect of over 50% in size
Description: National Center for Advancing Translational Sciences [NCATS]
NIH Chemical Genomics Center [NCGC]
U.S. Environmental Protection Agency [EPA]
National Institutes of Environmental Health Sciences [NIEHS]
National Toxicology Program [NTP]
U.S. Food and Drug Administration [FDA]
The CellTiter-Glo Luminescent Cell Viability Assay (Promega, Madison, WI) is a homogeneous method to determine the number of viable cells in culture based on quantitation of the ATP present, which signals the presence of metabolically active cells. This cell viability assay was used to screen environmental chemicals in the Hek293 cell line.
Tox21 Assay Protocol Summary:
Cell viability after compound treatment was measured using a luciferase-coupled ATP quantitation assay (CellTiter-Glo viability assay, Promega, Madison, WI) in parental HEK293 cells. Total intracellular ATP content corresponds to the number of metabolically competent cells after compound treatment. The cells were dispensed at 2,000 cells/5 uL/well in 1,536-well white/solid bottom assay plates using a Flying Reagent Dispenser (Aurora Discovery, San Diego, CA). The cells were incubated a minimum of 5 h at 37 C, followed by the addition of 23 nL of compounds dissolved in DMSO, positive controls or DMSO only using a pintool work station (Kalypsys, San Diego, CA). The assay plates were incubated for 18 h at 37 C, followed by the addition of 5 uL/well of CellTiter-Glo reagent. After 30 min incubation at room temperature, the luminescence intensity of the plates was measured using a ViewLux plate reader (PerkinElmer, Shelton, CT).
% is set by controls: 0 for no effect and ±100 for the full control effect; potency is the fitted concentration of half-maximal effect.

Compound | max response | Potency
O=CC(=O)c1ccccc1 | -4.94% (inactive) | –
OC1CCCCC1 | 10.8% (inactive) | –
Cc1c2ccccc2c(C)c2c1ccc1ccccc12 | -28% (inactive) | 44.7 µM (active)
O=[N+]([O-])c1ccccc1Nc1ccccc1 | -4.25% (inactive) | –
c1c[nH]cn1 | -0.708% (inactive) | –
CC(C)S | -8.12% (inactive) | –
Cc1ccc(S(N)(=O)=O)cc1 | -5.31% (inactive) and -1.83% (inactive) | –
OCC(CO)(CBr)CBr | -6.95% (inactive) and -8.44% (inactive) | –
O=[N+]([O-])c1cc(Cl)c(Cl)c(Cl)c1Cl | -2.48% (inactive) | –
Nc1ccccc1O | -3.09% (inactive) | –
CC(=O)OC1CC(C)OC(C)O1 (stereo not given) | -1.36% (inactive) and -5.57% (inactive) | –
CCCCCCCC/C=C\CCCCCCCC(=O)N(CCO)CCO | -16% (inactive) | –
CCCC(=O)OC(=O)CCC | -4.88% (inactive) and -8.13% (inactive) | –
c1ccc(Nc2cccc3ccccc23)cc1 | -6.95% (inactive) and -18% (inactive) | –
Nc1ccc(N=Nc2ccccc2)c(N)c1 | -22.9% (inactive) | –
N[C@@H](Cc1ccccc1)C(=O)O | 2.21% (inactive) | –
O=[N+]([O-])c1ccc(F)cc1F | 3.6% (inactive) | –
O=[N+]([O-])c1cccc(I)c1 | -9.2% (inactive) | –
COc1cc(-c2ccc(N=C=O)c(OC)c2)ccc1N=C=O | -1.14% (inactive) and -5.75% (inactive) | –
C=CC(=O)CC | -3.35% (inactive) | –

Compound | max response | Potency
O=C(OCc1ccccc1)c1ccccc1O | 9.47% (inactive) and -5.04% (inactive) | –
N=C1C=CC(=C(c2ccc(N)cc2)c2ccc(N)cc2)C=C1 | – | 31.6 µM (active)
c1ccc2c(c1)ccc1ccccc12 | 2.85% (inactive) and -2.95% (inactive) | –
CCc1ccc(C(c2ccc(CC)cc2)C(Cl)Cl)cc1 | -18.5% (inactive) | –
Oc1ccc(O)c2c(O)cccc12 | -5% (inactive) | –
O=c1[nH]ncc2ccccc12 | 0.756% (inactive) | –
Oc1cc2c(cc1O)[C@H]1c3ccc(O)c(O)c3OC[C@@]1(O)C2 | -28.5% (inactive) | –
O=C1c2ccccc2C(=O)C1(O)O | -12.1% (inactive) | –
CCCCC(CC)COP(=O)(OCC(CC)CCCC)OCC(CC)CCCC (stereo not given) | -14.3% (inactive) | –
Cc1c(N)cccc1Cl | 0.674% (inactive) | –
NC(=O)Nc1nc2ccccc2[nH]1 | -5.65% (inactive) | –
CCC(Cl)CC(Cl)C(Cl)C(Cl)C(Cl)C(C)Cl (stereo not given) | 0.239% (inactive) | –
Brc1cc(Oc2cc(Br)c(Br)c(Br)c2Br)c(Br)c(Br)c1Br | -20.8% (inactive) and -10.9% (inactive) | –
C=CC(C)(O)CCCC(C)CCCC(C)CCCC(C)C (stereo not given) | -8.32% (inactive) | –
C=CC(=O)OCCCCCCOC(=O)C=C | -28.7% (inactive) and -17.5% (inactive) | –
c1cc2c3c(c1)ccc1cccc(c13)C2 | 3.07% (inactive) | –
c1ccc(CSCc2ccccc2)cc1 | 1.27% (inactive) | –
O=C(O)/C=C/c1ccc(/C=C/C(=O)O)cc1 | -14.7% (inactive) | –
COc1ccc(C)cc1N | -15% (inactive) | –
